According to PubChem BioAssay (NCATS):
Inconclusive results are not listed. Active and inactive are the calls of the source. Unless noted, the call rests on the fitted dose curve; in most records, active means well fitted curve in the direction sought with a large enough effect; inconclusive means small, poorly fitted or top-dose-only effect, or another doubt; inactive means no such curve, though single readings can be large; an effect the other way counts as inactive or inconclusive.

How the values were obtained:
[1] = Validation screen for small molecules that induce DNA re-replication in MCF 10A normal breast cells (AID 463097); further: nearly all actives have a fitted effect of over 60% in size
How it was run: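 DNA re-replication was detected as a rise in nuclei with elevated Hoechst fluorescence after a 48 hr compound exposure of MCF 10A cells at 37 C.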

[2] = Cytometric Cell-Based qHTS for Inhibitors of the mTORC1 Signaling Pathway in MEF (Tsc2-/-, p53-/-) Cells (AID 2660);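 further: Tsc2 and p53 null MEFs carrying empty vector with compound for 24 h; percent of cells above a phospho-rpS6 to PI ratio cutoff in each well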
How it was run: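 Percent of cells positive for normalized phospho-S6 staining is reported, with the cutoff set from rapamycin (7.5 nM) versus DMSO wells. Tsc2-/-, p53-/- MEFs received compound for 24 hrs.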

[3] = High Content Imaging Cell-Based qHTS for Inhibitors of the mTORC1 Signaling Pathway in MEF (Tsc2-/-, p53-/-) Cells (AID 2666); conditions: at 38.3 µM (top of the series);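 further: percent of cells scored positive for phospho-rpS6 Ser235/236 immunostaining by imaging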
How it was run: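 Cells were plated, dosed with compound after 24 hrs, and incubated another 24 hrs at 37 degree Celsius. Fixed cells were immunostained for phospho-rpS6 Ser235/236 and counterstained, and the normalized signal was scored as % active cells against rapamycin and DMSO controls.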

[4] = High Content Imaging Cell-Based qHTS for Inhibitors of the mTORC1 Signaling Pathway in MEF Cells (AID 2667);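 further: Tsc2-/- p53-/- MEFs stably re-expressing wild-type Tsc2 exposed 24 h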
How it was run: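 Immunofluorescence for rpS6 phosphorylation in MEFs of Tsc2-/-, p53-/- background rescued with WT Tsc2. Compound exposure lasted 24 hrs. Inhibition was scored against rapamycin-treated control wells.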

[5] = Cytometry Cell-Based qHTS for Inhibitors of the mTORC1 Signaling Pathway in MEF cells (AID 2668);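 further: Tsc2-/- p53-/- mouse embryonic fibroblasts stably re-expressing wild-type Tsc2; percent cells positive for phospho-rpS6 Ser235/236 relative to propidium iodide stain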
How it was run: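 Pathway inhibition in WT Tsc2-rescued Tsc2-/-, p53-/- MEFs is measured as the Alexa-488 phospho-rpS6 to propidium iodide intensity ratio after 24 hrs of compound at 37 degree Celsius. PI-stained cell number gives viability.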

[6] = target: Ubiquitin carboxyl-terminal hydrolase 2 (Homo sapiens) (UniProt O75604); experiment: qHTS Validation Assay for Inhibitors of Ubiquitin-specific Protease USP2a Using CHOP2 as the Reporter (AID 463106)
Chain of Ubiquitin carboxyl-terminal hydrolase 2 (Homo sapiens) (O75604 whole entry, looked up): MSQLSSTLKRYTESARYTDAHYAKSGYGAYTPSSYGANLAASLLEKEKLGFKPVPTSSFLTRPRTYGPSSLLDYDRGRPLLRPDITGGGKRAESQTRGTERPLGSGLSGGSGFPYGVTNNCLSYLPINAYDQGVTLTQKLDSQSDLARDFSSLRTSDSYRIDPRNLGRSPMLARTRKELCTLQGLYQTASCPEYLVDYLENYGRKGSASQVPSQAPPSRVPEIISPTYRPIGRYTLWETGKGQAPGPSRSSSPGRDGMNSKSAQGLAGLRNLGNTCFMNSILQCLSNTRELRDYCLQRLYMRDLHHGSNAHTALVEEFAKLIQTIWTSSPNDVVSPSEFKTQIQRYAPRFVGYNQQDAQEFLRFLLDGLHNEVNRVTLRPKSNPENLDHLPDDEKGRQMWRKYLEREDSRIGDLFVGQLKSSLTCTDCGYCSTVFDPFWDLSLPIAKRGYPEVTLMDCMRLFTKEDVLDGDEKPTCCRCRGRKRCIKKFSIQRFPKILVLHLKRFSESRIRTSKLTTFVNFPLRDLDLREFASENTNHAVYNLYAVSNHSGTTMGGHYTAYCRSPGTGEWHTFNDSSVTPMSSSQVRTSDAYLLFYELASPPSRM
How it was run: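 10nM USP2 core + cpd, 30min RT; add 25nM Ub-CHOP2/25nM substrate; 60min RT; FI 485/531nm. Buffer Tris pH 8.0, CaCl2, BME, CHAPS. Norm. to NEM = 100% inhibition; time-zero read flags fluorescent artifacts.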

[7] = target: DNA polymerase III PolC-type (Bacillus subtilis (strain 168)) (UniProt P13267); experiment: qHTS Validation Assay for the Inhibitors of DNA Replication in Gram-Positive Bacteria (AID 485295);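 further: reconstituted holoenzyme with PolC plus beta clamp SSB and primase; PicoGreen fluorescence of double-stranded DNA made on primed circular M13 template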
Chain of DNA polymerase III PolC-type (Bacillus subtilis (strain 168)) (P13267 whole entry, looked up): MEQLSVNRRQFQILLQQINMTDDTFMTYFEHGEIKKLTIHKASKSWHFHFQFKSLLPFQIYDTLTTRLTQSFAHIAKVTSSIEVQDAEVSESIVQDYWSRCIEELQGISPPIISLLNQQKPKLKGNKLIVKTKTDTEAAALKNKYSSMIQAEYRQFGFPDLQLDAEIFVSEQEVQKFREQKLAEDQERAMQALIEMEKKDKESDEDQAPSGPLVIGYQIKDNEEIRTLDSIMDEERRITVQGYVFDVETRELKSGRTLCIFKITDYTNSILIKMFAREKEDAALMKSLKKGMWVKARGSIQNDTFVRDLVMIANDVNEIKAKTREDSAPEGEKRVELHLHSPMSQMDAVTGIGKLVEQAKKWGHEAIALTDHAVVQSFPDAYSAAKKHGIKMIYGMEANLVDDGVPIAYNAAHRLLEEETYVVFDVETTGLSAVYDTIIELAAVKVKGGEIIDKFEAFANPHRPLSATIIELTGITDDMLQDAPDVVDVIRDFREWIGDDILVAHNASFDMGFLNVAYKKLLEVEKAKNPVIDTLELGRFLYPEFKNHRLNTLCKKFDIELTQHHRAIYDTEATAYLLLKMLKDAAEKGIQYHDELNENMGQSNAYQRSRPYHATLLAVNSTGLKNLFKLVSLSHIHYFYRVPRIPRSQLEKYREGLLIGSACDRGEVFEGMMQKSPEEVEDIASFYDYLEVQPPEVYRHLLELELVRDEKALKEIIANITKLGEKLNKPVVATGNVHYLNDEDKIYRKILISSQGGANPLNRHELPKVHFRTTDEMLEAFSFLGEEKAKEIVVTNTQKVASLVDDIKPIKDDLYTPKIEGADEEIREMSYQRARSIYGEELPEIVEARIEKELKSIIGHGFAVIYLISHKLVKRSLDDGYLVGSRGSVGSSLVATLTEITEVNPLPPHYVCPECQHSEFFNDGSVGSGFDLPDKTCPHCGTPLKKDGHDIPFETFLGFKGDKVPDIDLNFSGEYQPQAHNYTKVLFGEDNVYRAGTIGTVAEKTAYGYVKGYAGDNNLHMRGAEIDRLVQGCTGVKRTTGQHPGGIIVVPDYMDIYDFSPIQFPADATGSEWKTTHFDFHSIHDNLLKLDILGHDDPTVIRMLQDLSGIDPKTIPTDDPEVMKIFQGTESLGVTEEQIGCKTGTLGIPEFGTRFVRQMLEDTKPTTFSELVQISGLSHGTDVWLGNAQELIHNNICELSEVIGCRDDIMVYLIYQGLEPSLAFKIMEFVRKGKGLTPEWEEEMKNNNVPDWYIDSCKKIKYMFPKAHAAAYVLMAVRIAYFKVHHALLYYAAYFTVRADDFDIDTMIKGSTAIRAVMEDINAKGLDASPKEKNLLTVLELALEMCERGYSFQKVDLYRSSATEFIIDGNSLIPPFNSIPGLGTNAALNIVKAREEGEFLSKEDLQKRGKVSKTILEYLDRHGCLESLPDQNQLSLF
How it was run: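 Primed replication of single-stranded M13Gori by a four-protein B. subtilis holoenzyme is measured at room temperature. Double-stranded product is quantified by PicoGreen fluorescence after an EDTA stop; inhibition is scaled between DMSO and EDTA controls.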

[8] = target: Tumor susceptibility gene 101 protein (Homo sapiens) (UniProt Q99816); experiment: qHTS Validation Assay for Iinhibitors of HIV-1 Budding by Blocking the Interaction of PTAP/TSG101 (AID 485342; calls by dose curve)
Chain of Tumor susceptibility gene 101 protein (Homo sapiens) (Q99816 whole entry, looked up, the tested form may be a part): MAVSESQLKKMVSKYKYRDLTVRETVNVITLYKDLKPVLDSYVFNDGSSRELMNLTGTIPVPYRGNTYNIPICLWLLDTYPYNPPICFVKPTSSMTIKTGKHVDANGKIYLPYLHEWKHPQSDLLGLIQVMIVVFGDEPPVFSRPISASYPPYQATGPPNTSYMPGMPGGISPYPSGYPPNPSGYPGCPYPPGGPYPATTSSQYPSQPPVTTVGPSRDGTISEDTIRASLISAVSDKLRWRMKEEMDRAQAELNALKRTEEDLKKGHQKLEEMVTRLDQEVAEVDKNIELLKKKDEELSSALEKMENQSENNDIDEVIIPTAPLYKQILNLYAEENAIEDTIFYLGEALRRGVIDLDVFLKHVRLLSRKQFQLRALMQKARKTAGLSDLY
How it was run: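 Fluorescence anisotropy measured PTAP-Tsg101 interaction. Final concentrations were 10 uM protein domain and 50 nM labeled peptide, equilibrated 20 min at room temperature.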

[9] = target: Beta-2 adrenergic receptor (Homo sapiens) (UniProt P07550); experiment: qHTS validation assay of beta-arrestin-biased ligands of beta2-adrenergic receptor (AID 485366)
Chain of Beta-2 adrenergic receptor (Homo sapiens) (P07550 whole entry, looked up): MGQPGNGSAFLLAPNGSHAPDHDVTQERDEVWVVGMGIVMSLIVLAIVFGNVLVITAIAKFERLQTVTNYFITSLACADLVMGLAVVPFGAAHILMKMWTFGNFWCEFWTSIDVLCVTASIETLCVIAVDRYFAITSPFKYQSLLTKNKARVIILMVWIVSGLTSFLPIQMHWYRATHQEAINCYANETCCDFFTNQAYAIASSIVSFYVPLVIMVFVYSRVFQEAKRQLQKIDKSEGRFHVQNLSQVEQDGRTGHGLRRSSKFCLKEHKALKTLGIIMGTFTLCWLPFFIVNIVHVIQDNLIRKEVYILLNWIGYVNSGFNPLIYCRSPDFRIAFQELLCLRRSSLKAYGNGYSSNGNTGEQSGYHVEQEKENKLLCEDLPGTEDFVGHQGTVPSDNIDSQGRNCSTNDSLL
How it was run: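 Luminescence from a tTA-responsive luciferase, induced when recombinant beta-arrestin is recruited to recombinant beta2-AR, served as the agonism signal. Cells were exposed to compound for 18 hr at 37 degrees C; titrations spanned up to 46 microM.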

[10] = target: ATP-dependent 6-phosphofructokinase (Trypanosoma brucei brucei) (UniProt O15648); experiment: qHTS Validation Assay to Find Inhibitors of T. brucei phosphofructokinase (AID 485368); conditions: T. brucei PFK enzyme assay, qHTS 7-point titration; at 57.5 µM (top of the series)
Chain of ATP-dependent 6-phosphofructokinase (Trypanosoma brucei brucei) (O15648 whole entry, looked up): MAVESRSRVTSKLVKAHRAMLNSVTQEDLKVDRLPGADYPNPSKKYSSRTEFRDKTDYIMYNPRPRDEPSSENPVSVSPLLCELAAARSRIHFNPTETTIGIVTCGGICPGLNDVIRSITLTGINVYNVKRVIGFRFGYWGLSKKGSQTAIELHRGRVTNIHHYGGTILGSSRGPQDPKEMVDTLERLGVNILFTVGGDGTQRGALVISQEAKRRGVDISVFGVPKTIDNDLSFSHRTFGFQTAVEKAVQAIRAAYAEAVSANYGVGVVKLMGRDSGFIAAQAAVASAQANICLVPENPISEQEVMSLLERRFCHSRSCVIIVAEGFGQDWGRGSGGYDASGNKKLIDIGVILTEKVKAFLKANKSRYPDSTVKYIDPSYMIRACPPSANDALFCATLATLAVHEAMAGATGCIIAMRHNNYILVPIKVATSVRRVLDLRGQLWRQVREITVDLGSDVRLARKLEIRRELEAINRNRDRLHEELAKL
How it was run: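 Activity was normalized between 1x (1.25 nM) PFK wells as no inhibition and enzyme-free wells as full inhibition, from luminescence after ADP-Glo detection of ADP made from 0.5 mM F6P and 0.1 mM ATP over 45 min.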

Measured: outcome

CC[N+](C)(C)Cc1ccccc1Br
inactive: [1]

CN1Cc2c(N)cccc2C(c2ccccc2)C1 (stereo unspecified)
inactive: [2] | [3] | [4] | [5] | [1] | [6] | [7] | [8] | [9] | [10]
